Screening data: PubChem, National Center for Advancing Translational Sciences (NCATS)
Methyltransferases: Primary Screen for Target Class Profiling of Small Molecule Inhibitors of Methyltransferases; purified enzyme, MTase-Glo SAH luminescence; hits give low values; calls only at 40 µM; actives 3.9% (n = 25,000); call rule not given here
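Each enzyme was reacted with SAM and its substrate, with compounds tested once at 40 uM; SAH formed was read by MTase-Glo luminescence.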
MTase-Glo ctr: Counterscreen for Target Class Profiling of Small Molecule Inhibitors of Methyltransferases | shares compounds with Methyltransferases | MTase-Glo coupled enzymes, SAH conversion luminescence, no MTase | Potency, µM (highest dose often 57.3 µM), most hits filed as inhibitors | actives 6% (n = 180) | AID 1745851, 2022; active = well fitted inhibition curve with a large enough effect
A number is an active result; - = inactive; + = active, no number. This is one part of a sample in which hits are shown more often than they occur.

SMILES	Methyltransferases	others
N#C/C(=C\c1ccc(-c2cc(Cl)ccc2Cl)o1)C(=O)Nc1cccc2ncccc12	-
COc1ccccc1NC(=O)c1sc(=S)n2c1[nH]c(=O)c1cc(Cl)ccc12	-
COc1cc2nc(N3CCN(C(=O)COc4c(OC)cccc4C(C)C)CC3)nc(N)c2cc1OC	-
CCOc1c(CN(C)C(=O)Cn2cccc(OC)c2=O)cccc1OC	+	MTase-Glo ctr=-
COc1cc2c(Oc3ccc(NC(=O)C4(C(=O)Nc5ccc(F)cc5)CC4)cc3F)ccnc2cc1OCCCN1CCOCC1	-
CCC1COCCN1C(=O)c1coc(COc2ccc3c(c2)OCO3)n1 (stereo not drawn)	-
CCN1C(=O)c2cc(C(=O)NCc3ccc(Cl)cc3)nn2CC1(C)C(=O)NC1CCCC1 (stereo not drawn)	-
COc1ccc(NC(=O)N2CCn3cccc3C2Cc2ccccc2)cc1 (stereo not drawn)	-
CCC(C(=O)N(C)Cc1ccc(OC)c2ncccc12)n1cccn1 (stereo not drawn)	-
O=C(Cn1c(=O)oc2cc(S(=O)(=O)N3CCCC3)ccc21)N1CCN(Cc2ccccc2)CC1	-
CNc1cc(C2CC(NC(=O)COc3ccc(Cl)cc3C)C2)nc(N)n1 (stereo not drawn)	+	MTase-Glo ctr=2.7µM
CC1=C(CCC(C)O[C@@H]2O[C@H](CO)[C@@H](O)[C@H](O)[C@H]2O)C(C)(C)CCC1=O (stereo partly drawn)	+
COc1cc(C[C@@]2(O)CO[C@@H](c3ccc(O[C@@H]4O[C@H](CO)[C@@H](O)[C@H](O)[C@H]4O)c(OC)c3)[C@H]2CO)ccc1O	-
COc1cc2ncnc(Nc3ccc(F)c(Cl)c3)c2cc1OCCCN1CCOCC1	+
COc1cc(C2Oc3c(OC)cc(CCCO)cc3C2CO)ccc1O[C@H]1O[C@H](C)[C@@H](O)[C@H](O)[C@@H]1O (stereo partly drawn)	-
CCN1CCCC1CNC(=O)c1cc(S(=O)(=O)CC)c(N)cc1OC (stereo not drawn)	-
CC[C@@]1(O)CCN(C(=O)c2ccccc2OCc2ccccc2)C[C@H]1O	-
CC1(C)CC[C@]2(C(=O)O[C@@H]3O[C@H](CO)[C@@H](O)[C@H](O)[C@H]3O)CC[C@]3(C)C(=CCC4[C@@]5(C)CC[C@H](O[C@H]6O[C@H](CO)[C@@H](O)[C@H](O[C@@H]7O[C@H](CO)[C@@H](O)[C@H](O)[C@H]7O)[C@H]6O)C(C)(C)C5CC[C@]43C)[C@@H]2C1 (stereo partly drawn)	-
NC(=O)C1CCN(C(=O)CCc2nnc3n(CCc4ccccc4)c(=O)c4ccccc4n23)CC1	-
CC1(C(=O)NC2CCCCCC2)Cn2c(ccc2-c2ccco2)C(=O)N1CCc1cccs1 (stereo not drawn)	-
CC(C)[C@@H]1Nc2ccc(C(=O)O)cc2[C@@H]2C=CC[C@@H]21	-
Cc1cc(CNS(=O)(=O)c2ccc3c(c2)oc(=O)n3C)c(C)n1-c1ccc(F)cc1	-
Cc1noc2c(NC3CCN(C)CC3)cc(-c3cccs3)nc12	+	MTase-Glo ctr=-
Cc1ccc(CN2CCC(CNc3cc(C4CC(O)C4)ncn3)CC2)o1 (stereo not drawn)	-
CCCN1C(=O)c2c(C(=O)NCCc3cccs3)ncn2CC1(C)C(=O)NC1CCCC1 (stereo not drawn)	-
SMILES	Methyltransferases	others
COc1cccc(CN2C(=O)c3cc(-c4ccco4)nn3CC2(C)C(=O)NC2CCCCCC2)c1 (stereo not drawn)	-
O=C(NCc1ccc2c(c1)OCO2)c1ccc2c(=O)[nH]c3c(C(=O)NCC4CCCO4)sc(=S)n3c2c1 (stereo not drawn)	-
COc1cccc([S+](=O)([O-])N2CCC3(C2)N=C(c2cccnc2)C(=O)N3)c1 (stereo not drawn)	+	MTase-Glo ctr=-
COC(=O)C1(C)CCC2(C(=O)O)CCC3(C)C(=CCC4C5(C)CC(O)C(OC6OCC(O)C(O)C6O)C(C)(CO)C5CCC43C)C2C1 (stereo not drawn)	-
O=C1CCC(c2ccc(-n3ccnc3)cc2)=NN1	-
COc1cc(F)ccc1-c1nccc2c(=O)cc(-c3cnn(C)c3)oc12	-
COc1ccc(CN2CCCC(COc3ccccc3C(=O)NC3CC3)C2)c(OC)c1 (stereo not drawn)	+	MTase-Glo ctr=-
O=c1c2c(CO)c(-c3ccccc3)nn2ccn1Cc1cc(=O)n2ccccc2n1	-
CN1CCN(c2ccc(C(=O)Nc3n[nH]c4ccc(Cc5cc(F)cc(F)c5)cc34)c(NC3CCOCC3)c2)CC1	-
CCn1ccnc1CN1CCCC(CO)(Cc2cccc(Cl)c2)C1 (stereo not drawn)	-
Cc1cccc(CN2C(=O)c3cc(-c4ccco4)nn3CC2(C)C(=O)NCCC(C)C)c1 (stereo not drawn)	-
CC1CCC2(C(=O)OC3OC(CO)C(O)C(O)C3O)CCC3(C)C(=CCC4C5(C)CCC(O)C(C)(CO)C5CCC43C)C2C1(C)O (stereo not drawn)	-
CC(C)CCNC(=O)c1ccc2c(=O)nc3c(-c4ccc(F)cc4)n[nH]n3c2c1	-
O=C(/C=C/c1ccc(O)c(O)c1)O[C@@H]1[C@@H](O)[C@H](OC2CCCCC2O)O[C@H](CO)[C@H]1O (stereo partly drawn)	-
CSc1ccc2c(c1)C(N1CCN(C)CC1)Cc1ccccc1S2 (stereo not drawn)	+
CC(=O)O[C@H]1[C@@H](O)[C@H](O[C@H]2[C@@H]3C=CO[C@@H](O[C@H]4O[C@@H](CO)[C@H](O)[C@@H](O)[C@@H]4O)[C@@H]3[C@@]3(CO)O[C@@H]23)O[C@@H](C)[C@@H]1OC(=O)/C=C/c1ccccc1	-
CC[C@H](C)NC(=O)c1sc(=S)n2c1[nH]c(=O)c1cc(Cl)ccc12	+
CC(C)=CC/C=C(/C)[C@H]1CC[C@]2(C)[C@@H]1[C@H](O)CC1[C@@]3(C)CC[C@H](O)C(C)(C)[C@@H]3[C@@H](O[C@@H]3O[C@H](CO)[C@@H](O)[C@H](O)[C@H]3O[C@@H]3O[C@@H](C)[C@H](O)[C@@H](O)[C@H]3O)C[C@]12C (stereo partly drawn)	-
Cc1ccccc1NC(=O)c1cc2n(n1)CC(C)(C(=O)NC1CCCCCC1)N(C)C2=O (stereo not drawn)	-
COc1ccc(-c2[nH]nc3ncc(C(=O)N4CCC(c5ccccc5)CC4)nc23)c(C)c1	+	MTase-Glo ctr=-
CN1CC2(CCN(C(=O)c3cccn3C)CC2)CC(c2ccccc2)C1=O (stereo not drawn)	-
CCC(C(=O)NCCC1=CCCCC1)n1ccc2cc(S(=O)(=O)N3CCCCC3)ccc21 (stereo not drawn)	-
CC(C)NC[C@H](O)COc1ccc(CC(N)=O)cc1	-
CN1CCCC2(C1)CN(C)c1ccc(C(=O)NCC3CCCCC3)cc12 (stereo not drawn)	+	MTase-Glo ctr=-
COc1ccc(NC(=O)Cn2nc3n(Cc4ccccc4)c(=O)c4ccccc4n3c2=O)cc1OC	-
SMILES	Methyltransferases	others
Cc1cc(CN2C[C@@H](CO)[C@H](C(=O)N(C)C)C2)n(C)n1	-
CCC(C)NC(=O)c1ccc2c(=O)n(C(C)C)c3nn(CC(=O)Nc4cccc(Cl)c4)c(=O)n3c2c1 (stereo not drawn)	-
CCc1cc(=O)[nH]c(N2CCOCC2)n1	-
CCN1CCN(Cc2cc3ccc(C)cc3nc2-c2ccc(OC)c(OC)c2)CC1	-
CSc1ccc(CCNC(=O)c2cc3n(n2)CCCN(Cc2ccc(C)cc2)C3=O)cc1	-
O=C(NCC1(Cn2cccn2)CC1)c1ccc(C2CCNC2)cc1 (stereo not drawn)	-
CN(C)CC1(O)CCC2(CCN(C(=O)c3cccn3C)CC2)CC1	+	MTase-Glo ctr=5.4µM
O=S(=O)(c1ccc(F)cc1)N1CCCC(CN2CCOCC2)CC1 (stereo not drawn)	-
CCOc1ccc(CCN2C(=O)c3ccc(-c4ccco4)n3CC2(C)C(=O)NCc2ccccc2)cc1 (stereo not drawn)	-
